Reference: PubChem BioAssay (Tox21)
Where “and” joins values, the source holds several entries; their conditions need not be identical. Identical values can stand only once. Some structures have more than one record in an assay (separate samples or runs), and their calls can disagree. Calls of active or inactive are those of the source. Unless noted, calls come from the whole dose curve; as a rule, active = well fitted curve in the direction sought with a large enough effect in the repeat runs; inconclusive = weak or mixed curves; inactive = no such curve, though single readings can be large; an effect the other way counts as inactive or inconclusive.

Columns and labels:
[1] = qHTS assay to test for compound auto fluorescence at 535 nm (green) in HEK293 cells (AID 720680)
[2] = qHTS assay to test for compound auto fluorescence at 460 nm (blue) in HEK293 cell free culture (AID 720681)
In short: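 Blue fluorescence (Ex 405/Em 460 nm, triamterene-equivalent) was read immediately after pin transfer of compound or DMSO into medium (DMEM, 10% FBS) without cells.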

[3] = qHTS assay to test for compound auto fluorescence at 535 nm (green) in HEK293 cell free culture (AID 720682)
In short: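 DMEM + 10% FBS, cell-free; cpd or DMSO pinned in; Ex485/Em535 read; output as fluorescein-equivalent signal.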

[4] = qHTS assay to test for compound auto fluorescence at 590 nm (red) in HEK293 cell free culture (AID 720683)
In short: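 Red-channel autofluorescence of compounds in culture medium (DMEM, 10% FBS), no cells, measured at 540/590 nm. Rose Bengal sodium is the reference fluorophore for equivalence.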

[5] = qHTS assay to test for compound auto fluorescence at 590 nm (red) in HepG2 cell free culture (AID 720684)
In short: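 Cell-free; medium MEM + 10% FBS; compound or DMSO added by pintool; read Ex 540/Em 590 nm; Rose Bengal sodium as red reference fluorophore.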

[6] = qHTS assay to test for compound auto fluorescence at 460 nm (blue) in HepG2 cell free culture (AID 720685)
In short: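 Cell-free plates of MEM plus 10% FBS received 23 nL compound or DMSO vehicle; blue-channel (405/460 nm) intensity scored against triamterene as reference fluorophore.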

[7] = qHTS assay to test for compound auto fluorescence at 535 nm (green) in HepG2 cell free culture (AID 720686)
[8] = qHTS assay to test for compound auto fluorescence at 460 nm (blue) in HepG2 cells (AID 720687)
In short: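 Blue-channel autofluorescence (Ex/Em 405/460 nm, triamterene-equivalent) was measured after 1 hr compound exposure at 37 C, 5% CO2. Cells were HepG2, plated overnight at 37 C in MEM plus 10% FBS.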

[9] = molecular target: Glucocorticoid receptor (Homo sapiens) (UniProt P04150); assay: qHTS assay to identify small molecule agonists of the glucocorticoid receptor (GR) signaling pathway (AID 720691; active = well fitted activation curve with a large enough effect in the signal ratio in the repeat runs, not every such curve was filed as active; inconclusive = weak or mixed curves, or effect the other way; inactive = no such curve, though single readings can be large or run the other way; the % refers to the signal ratio; note: potency is the fitted concentration of half-maximal effect)
In short: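 Compounds in DMSO, alongside positive controls, were added to GR-bla HeLa reporter cells and incubated 18 h at 37 C; GRE-driven beta-lactamase was detected by fluorescence after 2 h with FRET substrate at room temperature.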

[10] = qHTS assay to identify small molecule antagonists of the glucocorticoid receptor (GR) signaling pathway - cell viability counter screen (AID 720693); note: nearly all actives have a fitted effect of over 55% in size
[11] = qHTS assay for identifying genotoxic compounds that show differential cytotoxicity against isogenic chicken DT40 cell lines with known DNA damage response pathways - wild type cell line (AID 743012); note: nearly all actives have a fitted effect of over 60% in size; note: potency is the fitted concentration of half-maximal effect
In short: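 Viability of DNA repair-proficient chicken DT40 cells was assessed by CellTiter-Glo luminescence following 40 h compound exposure at 37 C/5% CO2.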

[12] = qHTS assay for identifying genotoxic compounds that show differential cytotoxicity against isogenic chicken DT40 cell lines with known DNA damage response pathways - Rev3 mutant cell line (AID 743014); note: nearly all actives have a fitted effect of over 55% in size; note: potency is the fitted concentration of half-maximal effect
[13] = qHTS assay for identifying genotoxic compounds that show differential cytotoxicity against isogenic chicken DT40 cell lines with known DNA damage response pathways - Rad54/Ku70 mutant cell line (AID 743015); note: nearly all actives have a fitted effect of over 60% in size; note: potency is the fitted concentration of half-maximal effect
[14] = qHTS assay to identify small molecule antagonists of the androgen receptor (AR) signaling pathway - cell viability counter screen (AID 743033; note: nearly all actives have a fitted effect of over 45% in size)
[15] = molecular target: Glucocorticoid receptor (Homo sapiens) (UniProt P04150); assay: qHTS assay to identify small molecule antagonists of the glucocorticoid receptor (GR) signaling pathway (AID 720692; active = well fitted inhibition curve with a large enough effect in the signal ratio in the repeat runs, not every such curve was filed as active; inconclusive = weak or mixed curves, or effect the other way; inactive = no such curve, though single readings can be large or run the other way; the % refers to the signal ratio)
In short: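 In a 1536-well cell format, compounds were added 4 h after seeding GR-bla HeLa cells, together with dexamethasone at 5 nM final; reporter activity was measured by FRET-substrate fluorescence following 18 h at 37 C.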

[16] = qHTS assay to identify small molecule antagonists of the androgen receptor (AR) signaling pathway using the MDA cell line - cell viability counter screen (AID 743041; note: nearly all actives have a fitted effect of over 45% in size)
In short: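 Viability read by CellTiter-Fluor fluorescence in the same wells as the antagonist screen, added after 15.5 h of a 16 h, 37C exposure. Human breast carcinoma MDA-kb2 AR-luc cells, compounds co-dosed with agonist R1881.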

[17] = molecular target: Androgen receptor (Homo sapiens) (UniProt P10275); assay: qHTS assay to identify small molecule antagonists of the androgen receptor (AR) signaling pathway (AID 743035; active = well fitted inhibition curve with a large enough effect in the signal ratio in the repeat runs, not every such curve was filed as active; inconclusive = weak or mixed curves, or effect the other way; inactive = no such curve, though single readings can be large or run the other way; the % refers to the signal ratio; note: potency is the fitted concentration of half-maximal effect)
In short: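 Reporter HEK293 cells were exposed to compounds and R1881 overnight (16 h, 37C); beta-lactamase activity was then quantified by FRET fluorescence.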

[18] = molecular target: Androgen receptor (Homo sapiens) (UniProt P10275); assay: qHTS assay to identify small molecule agonists of the androgen receptor (AR) signaling pathway (AID 743036; active = well fitted activation curve with a large enough effect in the signal ratio in the repeat runs, with a control signal flat, not every such curve was filed as active; inconclusive = weak or mixed curves, or effect the other way; inactive = no such curve, though single readings can be large or run the other way; the % refers to the signal ratio)
In short: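 Screening used 2,000 AR-bla HEK293 cells per well, treated 16 h at 37C with test compounds in DMSO alongside positive and DMSO-only controls; beta-lactamase activity was then read by LiveBLAzer B/G FRET fluorescence after 2 h at room temperature.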

[19] = molecular target: Androgen receptor (Homo sapiens) (UniProt P10275); assay: qHTS assay to identify small molecule agonists of the androgen receptor (AR) signaling pathway using the MDA cell line (AID 743040; note: potency is the fitted concentration of half-maximal effect; nearly all actives have a fitted effect of over 20% in size)
In short: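 Luciferase agonist assay: 16 h compound exposure at 37C without CO2 in MDA-kb2 AR-luc cells, whose MMTV promoter responds to both AR and GR. Luminescence measured after 30 min room-temperature incubation with ONE-Glo.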

[20] = molecular target: Androgen receptor (Homo sapiens) (UniProt P10275); assay: qHTS assay to identify small molecule antagonists of the androgen receptor (AR) signaling pathway using the MDA cell line (AID 743042; note: nearly all actives have a fitted effect of over 55% in size)
In short: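 Antagonist mode: compounds plus R1881 agonist added to MDA-kb2 AR-luc cells, incubated 16 h at 37C. Luciferase reporter luminescence quantified, with multiplexed CellTiter-Fluor readout for cell viability.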

Measured: Potency

Glucocorticoid receptor (Homo sapiens), sequence (P04150 whole entry, looked up): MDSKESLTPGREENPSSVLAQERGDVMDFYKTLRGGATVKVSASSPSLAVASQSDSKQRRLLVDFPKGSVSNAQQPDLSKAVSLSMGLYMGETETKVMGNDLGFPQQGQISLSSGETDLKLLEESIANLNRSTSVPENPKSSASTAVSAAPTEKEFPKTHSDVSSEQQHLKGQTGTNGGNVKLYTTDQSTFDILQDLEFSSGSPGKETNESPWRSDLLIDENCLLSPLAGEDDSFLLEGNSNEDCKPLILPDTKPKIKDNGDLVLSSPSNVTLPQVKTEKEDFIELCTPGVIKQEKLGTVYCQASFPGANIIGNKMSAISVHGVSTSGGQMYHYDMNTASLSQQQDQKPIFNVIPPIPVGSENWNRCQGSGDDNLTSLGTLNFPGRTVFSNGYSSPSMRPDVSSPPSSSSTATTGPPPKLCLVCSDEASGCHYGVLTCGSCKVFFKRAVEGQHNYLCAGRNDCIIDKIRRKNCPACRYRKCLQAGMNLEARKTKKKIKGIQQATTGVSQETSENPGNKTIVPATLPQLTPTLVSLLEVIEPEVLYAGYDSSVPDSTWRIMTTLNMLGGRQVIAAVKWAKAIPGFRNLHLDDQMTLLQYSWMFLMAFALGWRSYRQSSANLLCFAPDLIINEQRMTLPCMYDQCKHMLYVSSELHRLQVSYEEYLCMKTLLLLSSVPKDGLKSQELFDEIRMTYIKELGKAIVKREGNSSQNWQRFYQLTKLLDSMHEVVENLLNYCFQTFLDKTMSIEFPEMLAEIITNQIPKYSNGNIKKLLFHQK
Androgen receptor (Homo sapiens), sequence (P10275 whole entry, looked up): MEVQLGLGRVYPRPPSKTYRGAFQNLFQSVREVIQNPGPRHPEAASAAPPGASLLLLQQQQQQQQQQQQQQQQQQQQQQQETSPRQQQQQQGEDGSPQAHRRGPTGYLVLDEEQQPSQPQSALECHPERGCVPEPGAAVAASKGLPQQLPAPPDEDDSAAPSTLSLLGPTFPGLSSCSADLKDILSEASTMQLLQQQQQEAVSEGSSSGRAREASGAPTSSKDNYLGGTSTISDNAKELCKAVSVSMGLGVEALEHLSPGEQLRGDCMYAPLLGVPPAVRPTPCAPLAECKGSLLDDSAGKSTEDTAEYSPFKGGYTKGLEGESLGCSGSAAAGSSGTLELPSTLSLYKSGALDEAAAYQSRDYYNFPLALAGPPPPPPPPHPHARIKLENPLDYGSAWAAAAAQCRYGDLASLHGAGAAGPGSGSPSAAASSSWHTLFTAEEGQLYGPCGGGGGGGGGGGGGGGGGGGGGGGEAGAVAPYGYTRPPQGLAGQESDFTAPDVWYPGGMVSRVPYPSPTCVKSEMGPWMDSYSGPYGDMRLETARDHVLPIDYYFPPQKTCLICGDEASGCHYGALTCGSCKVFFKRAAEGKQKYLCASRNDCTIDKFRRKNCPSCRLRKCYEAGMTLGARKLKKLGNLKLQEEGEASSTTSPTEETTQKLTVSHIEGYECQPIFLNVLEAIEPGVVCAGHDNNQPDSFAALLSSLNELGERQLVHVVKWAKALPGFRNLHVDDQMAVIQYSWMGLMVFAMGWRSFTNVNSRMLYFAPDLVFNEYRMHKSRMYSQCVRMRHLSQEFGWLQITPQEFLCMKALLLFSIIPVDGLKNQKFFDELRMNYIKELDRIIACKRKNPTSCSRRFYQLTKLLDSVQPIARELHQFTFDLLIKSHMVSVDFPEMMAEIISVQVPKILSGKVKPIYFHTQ

Nc1ccc(O)c(N)c1
active: [11] 24.3 µM | [13] 27.3 µM
inactive and 27.3 µM (active): [12]
inactive: [1] | [2] | [3] | [4] | [5] | [6] | [7] | [8] | [9] | [10] | [14]

IC(I)I
inactive: [1] | [2] | [3] | [4] | [5] | [6] | [7] | [9] | [15] | [10] | [11] | [12] | [13] | [14] | [16]

CCO[Si](CCCNC(N)=O)(OCC)OCC
inactive: [1] | [2] | [3] | [4] | [5] | [6] | [7] | [8] | [9] | [15] | [10] | [11] | [12] | [14] | [16]

C=C[C@H]1CN2CC[C@H]1C[C@H]2[C@H](O)c1ccnc2ccc(OC)cc12
active: [11] 13.3 µM and 8.41 µM and 54.5 µM | [12] 23.7 µM and 13.3 µM and 27.3 µM
inactive: [1] | [2] | [3] | [4] | [5] | [6] | [7] | [8] | [10] | [14] | [16]

C=C1C[C@H]2[C@@H]3C=C(C)C4=CC(=O)CC[C@]4(C)[C@H]3CC[C@]2(C)[C@@]1(OC(C)=O)C(C)=O
active: [9] 120 nM [inconclusive] and 14.1 nM | [12] 8.41 µM and 14 µM | [13] 10.6 µM and 17.6 µM | [17] 1.77 µM | [19] 47.3 nM and 27.9 nM
inactive: [1] | [2] | [3] | [4] | [5] | [6] | [7] | [8] | [15] | [10] | [14] | [18] | [16] | [20]

NCCOCCO
inactive: [1] | [2] | [3] | [4] | [5] | [6] | [7] | [8] | [9] | [15] | [10] | [11] | [12] | [13] | [14] | [16]

Oc1c(Cl)ccc(Cl)c1Cl
inactive: [1] | [2] | [3] | [4] | [5] | [6] | [7] | [8] | [9] | [15] | [10] | [11] | [12] | [14] | [16]
